# Measurements published in PubChem BioAssay (NCATS).
# Results filed as inconclusive are left out. Where a call stands in place of a potency, no number is given. Calls of active or inactive are those of the source. Calls come from the whole dose curve; as a rule, active = well fitted inhibition curve with a large enough effect; inconclusive = small, poorly fitted or top-dose-only effect; inactive = flat fitted curve, though single readings scatter.
# Test system: HACAT
# Assay: qHTS assay to identify novel small-molecules to repurpose for Merkel cell carcinoma treatment (AID 1296009); note: nearly all actives have a fitted effect of over 60% in size
# Conditions: MCC and control cell lines, CellTiter-Glo viability, 72 h; at 44.8 µM (top of the series) unless noted
# Summary of the method: (§1)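 After compound transfer in DMSO, plates were kept 72 hr at 37 degree celsius. Luminescent ATP signal from CellTiter-Glo served as viability measure, normalized against DMSO and no-cell controls.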
row,Compound,outcome
1,CCCCCCc1cccc(NC(=O)[C@H](N)CCP(=O)(O)O)c1,inactive [at 9.27 µM]
2,CC(C)CC(=O)n1cc(C(N)=O)c(=O)cc1C(O)c1ccccc1 (stereo not given),inactive
3,CC(C)C(C#N)O[C@@H]1O[C@H](CO[C@@H]2OC[C@](O)(CO)[C@H]2O)[C@@H](O)[C@H](O)[C@H]1O (stereo not given in full),inactive
4,COc1ccc(/C=C/C(=O)O[C@H]2[C@@H]3C=CO[C@@H](O[C@@H]4O[C@H](CO)[C@@H](O)[C@H](O)[C@H]4O)[C@@H]3[C@@]3(CO)O[C@@H]23)cc1O,inactive [at 17.4 µM]
5,C=C1CC23CC1(O)CCC2C1=CC2OC(=O)C(C)(C2O)C1C3C(=O)O (stereo not given),inactive
6,COc1cc(/C=C/C(=O)OC[C@H]2O[C@H](O[C@]3(CO)O[C@H](CO)[C@@H](O)[C@@H]3O)[C@H](O)[C@@H](O)[C@@H]2O)cc(OC)c1O,inactive [at 17.4 µM]
7,C(#Cc1cccc(CN2CCOCC2)c1)CCN1CCCCC1,inactive
8,COc1cc(C)c(C(=O)O[C@H]2[C@@H](O)[C@H](n3ccc(=O)[nH]c3=O)O[C@@H]2CO)c(OC)c1,inactive [at 17.4 µM]
9,C[C@@]12C[C@]3(O)O[C@H](O1)[C@]1(COC(=O)c4ccccc4)[C@H]3C[C@@]12O[C@@H]1O[C@H](COC(=O)c2ccccc2)[C@@H](O)[C@H](O)[C@H]1O,inactive [at 17.4 µM]
10,C[C@@H]1O[C@@H](O[C@H]2[C@H](O)[C@@H](C(=O)O)O[C@@H](O[C@H]3CC[C@@]4(C)C(CC[C@]5(C)C4CC=C4C6CC(C)(C)CC[C@]6(C(=O)O)CC[C@]45C)C3(C)C)[C@@H]2O[C@@H]2O[C@H](CO)[C@@H](O)[C@H](O)[C@H]2O)[C@H](O)[C@H](O)[C@H]1O (stereo not given in full),inactive [at 9.27 µM]
11,CC(=O)N1CCN(NC(=O)c2ccc(F)cc2)CC1,inactive

# Test system: HEK293T
# Assay: as above
# Conditions: MCC and control cell lines, CellTiter-Glo viability, 72 h; series mostly up to 44.8 µM
# Summary of the method: as §1
Compound,Potency,outcome
C[C@]12CCC[C@](C)(C(=O)O)C1CCC13C=C(CO)C(CCC12)C3 (stereo not given in full),inactive,
O=C(c1ccc(C#Cc2cccc(F)c2)cn1)N1CC2CC2C1 (stereo not given),inactive,
C[C@H]1[C@H](C)CC[C@]2(C(=O)O)CC[C@]3(C)C(=CC[C@@H]4[C@@]5(C)C[C@@H](O)[C@H](O)[C@@](C)(CO)[C@@H]5CC[C@]43C)[C@H]12,inactive,
C/C=C/C=C/C(CC(=O)O)Nc1ccc(C=O)cc1 (stereo not given),inactive,
C[C@@H]1O[C@@H](O[C@H]2[C@H](OC(=O)[C@]34CCC(C)(C)C[C@H]3C3=CCC5[C@@]6(C)C[C@H](O)[C@H](O[C@@H]7O[C@H](CO)[C@@H](O[C@@H]8O[C@H](CO)[C@@H](O)[C@H](O)[C@H]8O)[C@H](O)[C@H]7O)[C@@](C)(CO)C6[C@H](O)C[C@@]5(C)[C@]3(C)C[C@H]4O)OC[C@H](O)[C@@H]2O)[C@H](O)[C@H](O)[C@H]1O[C@@H]1OC[C@@H](O)[C@H](O[C@@H]2OC[C@](O)(CO)[C@H]2O)[C@H]1O (stereo not given in full),,inactive [at 9.27 µM]
CC(C)(O)c1ccc2c(c1)C(=O)CC1[C@](C)(CO)CCC[C@]21C (stereo not given in full),inactive,
CC(=O)C1CCC2(C)C3=C(CCC12C)C1(C)CCC(=O)C(C)(C)C1CC3 (stereo not given),inactive,
C[C@@H]1C/C=C/C=C\C=C\C=C\[C@H](O[C@@H]2O[C@H](C)[C@@H](O)[C@H](N)[C@@H]2O)C[C@@H]2O[C@](O)(C[C@@H](O)C[C@H]3O[C@@H]3/C=C/C(=O)O1)C[C@H](O)[C@H]2C(=O)O,inactive,
COC(=O)C[C@@H]1C(C(=O)O)=CO[C@@H](O[C@@H]2O[C@H](CO)[C@@H](O)[C@H](O)[C@H]2O)/C1=C\COC(=O)/C=C\c1ccccc1,inactive,
CC1CCC2C(C(=O)O)=CC3C(O)C(C)(C)CC123 (stereo not given),inactive,
CC(C)(O)/C=C1/C(=O)C(C)(C)C(=O)C(C)(C)C1(O)O[C@@H]1O[C@H](COC(=O)c2cc(O)c(O)c(O)c2)[C@@H](O)[C@H](O)[C@H]1O (stereo not given in full),inactive,
Cc1cc(O)c(C(C)C)cc1O[C@@H]1O[C@H](CO)[C@@H](O)[C@H](O)[C@H]1O,inactive,
O=C1CC(c2ccc([N+](=O)[O-])cc2)=NN1c1ccccc1,inactive,
C=C1[C@H]2[C@H](O[C@@H]3O[C@H](COC(=O)/C=C/c4cc(OC)c(O)c(OC)c4)[C@@H](O)[C@H](O)[C@H]3O)OC=C(C(=O)O)[C@H]2C[C@@H]1O,inactive,
C/C=C(\C)C(=O)OC[C@H]1O[C@H](O[C@H]2O[C@H](CO)[C@@H](OC(=O)/C(C)=C/C)[C@H](O)[C@H]2O[C@@H]2O[C@H](CO)[C@@H](O)[C@H](O)[C@H]2O)[C@H](O[C@@H]2O[C@H](CO)[C@@H](O)[C@H](O)[C@H]2O)[C@@H](O)[C@@H]1O,,inactive [at 9.27 µM]
CN1CC[C@@H](NC(=O)Nc2ccc(C#N)cc2)C[C@@H]1c1nc2ccccc2[nH]1,inactive,
O=C(O)c1cc(O[C@@H]2O[C@H](CO[C@@H]3OC[C@@H](O)[C@H](O)[C@H]3O)[C@@H](O)[C@H](O)[C@H]2O)c2ccccc2c1O,inactive,
O=c1ccn(C2OC(CO)C(O)C2O)c(=O)[nH]1 (stereo not given),inactive,
Clc1ccc(CN[C@H]2CCN(c3ncc(Br)cn3)C2)c(Cl)c1,inactive,
C=C1C(=O)OC2/C=C(\C)CC/C=C(\C(=O)O)CC/C=C(\C)CCC12 (stereo not given),inactive,

Compound,Potency,outcome
C=CC1(C)C=C2C(=O)CC3C(C)(C)CCCC3(C(=O)O)C2(O)CC1 (stereo not given),inactive,
COc1c(C)c2c(c(O)c1C/C=C(\C)CC/C=C(\C)CCC(=O)O)C(=O)OC2,inactive,
CNC(=O)COC(=O)NCCC1CCN(c2cccc(C)n2)CC1,inactive,
Cc1nn(C)c(COc2ccc(N3CCN(S(=O)(=O)N(C)C)CC3)cc2)c1-c1cccc2c(CCCOc3cccc4ccccc34)c(C(=O)O)n(CCN3CCOCC3)c12,inactive,
CCCCS(=O)(=O)Nc1ncnc(OCCOc2ncc(Br)cn2)c1-c1ccc(Br)cc1,inactive,
C[C@H]1C[C@H]2[C@@H]3CCC4=CC(=O)C=C[C@]4(C)[C@@]3(F)[C@@H](O)C[C@]2(C)[C@@]1(O)C(=O)COP(=O)(O)O,inactive,
CC(C)(O)c1ccc2c(c1)C(O)CC1C(C)(C(=O)O)CCCC21C (stereo not given),inactive,
COc1cc(CCc2ccccc2)c(C(=O)O)c2c1CC(C(C)(C)O)O2 (stereo not given),inactive,
CCCCCCc1cccc(NC(=O)[C@H](N)CCP(=O)(O)O)c1,,inactive [at 9.27 µM]
CC(C)CC(=O)n1cc(C(N)=O)c(=O)cc1C(O)c1ccccc1 (stereo not given),inactive,
CC(C)C(C#N)O[C@@H]1O[C@H](CO[C@@H]2OC[C@](O)(CO)[C@H]2O)[C@@H](O)[C@H](O)[C@H]1O (stereo not given in full),inactive,
COc1ccc(/C=C/C(=O)O[C@H]2[C@@H]3C=CO[C@@H](O[C@@H]4O[C@H](CO)[C@@H](O)[C@H](O)[C@H]4O)[C@@H]3[C@@]3(CO)O[C@@H]23)cc1O,inactive,
C=C1CC23CC1(O)CCC2C1=CC2OC(=O)C(C)(C2O)C1C3C(=O)O (stereo not given),inactive,
COc1cc(/C=C/C(=O)OC[C@H]2O[C@H](O[C@]3(CO)O[C@H](CO)[C@@H](O)[C@@H]3O)[C@H](O)[C@@H](O)[C@@H]2O)cc(OC)c1O,inactive,
C(#Cc1cccc(CN2CCOCC2)c1)CCN1CCCCC1,inactive,
COc1cc(C)c(C(=O)O[C@H]2[C@@H](O)[C@H](n3ccc(=O)[nH]c3=O)O[C@@H]2CO)c(OC)c1,inactive,
C[C@@]12C[C@]3(O)O[C@H](O1)[C@]1(COC(=O)c4ccccc4)[C@H]3C[C@@]12O[C@@H]1O[C@H](COC(=O)c2ccccc2)[C@@H](O)[C@H](O)[C@H]1O,inactive,
C[C@@H]1O[C@@H](O[C@H]2[C@H](O)[C@@H](C(=O)O)O[C@@H](O[C@H]3CC[C@@]4(C)C(CC[C@]5(C)C4CC=C4C6CC(C)(C)CC[C@]6(C(=O)O)CC[C@]45C)C3(C)C)[C@@H]2O[C@@H]2O[C@H](CO)[C@@H](O)[C@H](O)[C@H]2O)[C@H](O)[C@H](O)[C@H]1O (stereo not given in full),,inactive [at 9.27 µM]
CC(=O)N1CCN(NC(=O)c2ccc(F)cc2)CC1,inactive,
